Source: PubChem BioAssay (Tox21)
Results filed as inconclusive are left out. A number with no mark means an inactive call. Active and inactive are the calls of the source. Calls come from the whole dose curve; as a rule, active = well fitted cell-killing curve with a large enough effect in the repeat runs; inconclusive = weak or mixed curves, or effect the other way; inactive = flat fitted curve, though single readings scatter.
% is set by controls: 0 for no effect and ±100 for the full control effect; potency is the fitted concentration of half-maximal effect.

Assay: cAMP Responsive Elements (CRE) small molecule antagonists, cell-based qHTS assay: qHTS cell viability counter screen (AID 2060913); note: nearly all actives have a fitted effect of over 40% in size
Conditions: CRE-bla HEK293T viability, CellTiter-Glo luminescence, 5 h; series mostly up to 92.4 µM; viability change, negative = cytotoxic: at the top concentration
Method in brief: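 CRE-bla HEK293T cells (2,000/well, 18 h) given compound plus NKH477 0.25 uM final for 3 h at 37C; viability counter-screen by CellTiter-Glo luminescence in same wells after 30 min.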
For `CCCCCCCCCCCBr`, the “viability change, negative = cytotoxic” value was 4.23% [at 42.5 µM]. With `C=CCCCCCCCCOC(C)=O` the “viability change, negative = cytotoxic” value was -2.8%. With `COC(=O)C(c1ccccc1Cl)N1CCc2sccc2C1` (stereo not given) the “viability change, negative = cytotoxic” value was 0.0696% [at 42.5 µM]. For `CCC(C)c1ccccc1` (stereo not given), the “viability change, negative = cytotoxic” value was 5.44%. For `C=CCCCC`, the “viability change, negative = cytotoxic” value was 0.654%. With `CNc1c2c(nn1C)CCCC2` the “viability change, negative = cytotoxic” value was -0.578% [at 42.5 µM]. In the case of `Oc1cc(Cl)cc(Cl)c1Cl`, the Potency is reported as 55.8 µM (active). For `CC1=NS(=O)(=O)c2cc(Cl)ccc2N1`, the “viability change, negative = cytotoxic” value was 8.19% [at 42.5 µM]. In the case of `CCc1cccc(CC)c1N(COC)C(=O)CS(=O)(=O)O`, the “viability change, negative = cytotoxic” value is reported as 5.57%. With `OCCc1ccccn1` the “viability change, negative = cytotoxic” value was 3.14%. For `Cc1cccc(OCC(O)CNC(C)(C)C)c1C` (stereo not given), the “viability change, negative = cytotoxic” value was 10.6% [at 42.5 µM]. With `CCCN(CCc1cccs1)[C@H]1CCc2c(O)cccc2C1` the “viability change, negative = cytotoxic” value was -4.7% [at 42.5 µM]. For `N[C@H]1C(O)O[C@H](CO)[C@H](O)[C@@H]1O` (stereo not given in full), the “viability change, negative = cytotoxic” value was 0.0515%. In the case of `CC(C)(Oc1ccc(CCNC(=O)c2ccc(Cl)cc2)cc1)C(=O)O`, the Potency is reported as “inactive”. In the case of `CCCCCCCCCCCCCCNCCO`, the “viability change, negative = cytotoxic” value is reported as -1.28% [at 42.5 µM]. With `Nc1ncnc(Nc2ccccc2)n1` the “viability change, negative = cytotoxic” value was 14.5% [at 42.5 µM]. For `Cn1cnc2c(=O)[nH]c(N)nc21`, the “viability change, negative = cytotoxic” value was 10.5%. In the case of `CCOC(=O)O[C@H](C)OC(=O)c1ccc2c(c1)cc(C(=O)NC1CCN(C(C)C)CC1)n2Cc1cc(-c2ccc(Cl)s2)on1`, the Potency is reported as 57.1 µM (active). With `O=C(O)C(O)[C@H](O)[C@@H](O)[C@H](O)[C@H](O)CO` (stereo not given in full) the “viability change, negative = cytotoxic” value was 6.56%. With `O=C(Oc1ccccc1)Oc1ccccc1` the “viability change, negative = cytotoxic” value was -10.4%. For `O=C(CCCN1CCC(O)(c2ccc(Br)cc2)CC1)c1ccc(F)cc1`, the “viability change, negative = cytotoxic” value was -14.7% [at 42.5 µM]. For `Oc1c(Cl)cc(Cl)c2cccnc12`, the “viability change, negative = cytotoxic” value was 3.07% [at 42.5 µM]. In the case of `O=P(OC(CCl)CCl)(OC(CCl)CCl)OC(CCl)CCl`, the Potency is reported as “inactive”. For `FC(F)(F)c1ccc(Cl)c(Cl)c1`, the Potency was “inactive”. With `O=C(O)Cc1cn(-c2ccccc2)nc1-c1ccc(Cl)cc1` the “viability change, negative = cytotoxic” value was -1.67% [at 42.5 µM]. For `C=C(C)C(=O)OCCOCCOCCOCCOC(=O)C(=C)C`, the “viability change, negative = cytotoxic” value was -6.52%. For `OCCOc1cccc(OCCO)c1`, the “viability change, negative = cytotoxic” value was 0.488%. With `CCCCNC(=S)NCCCC` the “viability change, negative = cytotoxic” value was 1.39%. With `CCCC(=O)c1cc(O)c(O)cc1O` the “viability change, negative = cytotoxic” value was -0.0407%. With `Cc1ccc(N)cc1S(=O)(=O)O` the “viability change, negative = cytotoxic” value was -6.59%. With `CC(C)C(C)(C)C(C)(C)C(C)(C)S` the “viability change, negative = cytotoxic” value was 2.9%. In the case of `CC(=O)OCC(=O)[C@@]12OC(C)(C)O[C@@H]1C[C@H]1[C@@H]3C[C@H](F)C4=CC(=O)C=C[C@]4(C)[C@@]3(F)[C@@H](O)C[C@@]12C`, the “viability change, negative = cytotoxic” value is reported as -6.12% [at 42.5 µM]. With `Cc1ccccc1OCC(=O)O` the “viability change, negative = cytotoxic” value was 7.55%. For `COc1ccc2cc3[n+](cc2c1OC)CCc1cc2c(cc1-3)OCO2`, the Potency was “inactive”. With `CCNC(=O)/C=C/c1cccc(Br)c1` the “viability change, negative = cytotoxic” value was -4.02% [at 42.5 µM]. With `Brc1cc(-c2ccc(Br)c(Br)c2Br)cc(Br)c1Br` the “viability change, negative = cytotoxic” value was -23.8% [at 42.5 µM]. Compound `C[C@@H]1NC(=O)[C@@H](N)CNC(=O)[C@H](C2CCNC(N)=N2)NC(=O)/C(=C/NC(N)=O)NC(=O)[C@H](CNC(=O)C[C@@H](N)CCCN)NC1=O` (stereo not given in full) has a viability change, negative = cytotoxic of -0.0663% [at 0.349 µM]. In the case of `C=CCOc1nc(OCC=C)nc(OCC=C)n1`, the “viability change, negative = cytotoxic” value is reported as 0.127%. In the case of `c1ccc2cc3c(ccc4ccccc43)cc2c1`, the Potency is reported as “inactive”. With `C/C=C(\C)C#N` the “viability change, negative = cytotoxic” value was 1.76%.
